Experiment [1] in a line: compound effects on lung adenocarcinoma cell viability – A549, calcein-AM fluorescence, 48 h, basal, profiling panel (AID 1162). Particulars: higher = more signal.
The nature of experiment [2]: compound effects on differentiated 3T3-L1 adipocyte viability – cell-based, 3T3-L1 adipocytes, calcein-AM fluorescence, 48 h, basal, profiling panel (AID 1163). To be noted: 3T3-L1 adipocytes viability, higher = more signal.
Experiment [3] is described as follows: compound effects on hepatocellular carcinoma cell viability – HepG2, calcein-AM fluorescence, 48 h, basal, profiling panel (AID 1164). Particulars: higher = more signal.
The nature of experiment [4]: compound effects on multiple myeloma cell viability – MM1S, calcein-AM fluorescence, 48 h, basal, profiling panel (AID 1165).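 Note: viability of MM1S multiple myeloma cells under basal unstimulated conditions.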 Particulars: higher = more signal.
Experiment [5] in a line: calcein-AM signal in unstimulated myeloma cells – cell-based, calcein-AM fluorescence, 48 h, PK04 Diversity Set, profiling panel (AID 1166).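 Note: cells grown under basal conditions without added stimulus.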 Particulars: RPMI8226 myeloma viability, higher = more signal.
Experiment [6] can be described thus: JC-1 mitochondrial signal, unstimulated HepG2 cells – cell-based, JC-1 fluorescence, 24 h, 100 nL compound, profiling panel (AID 1167). Particulars: HepG2 mitochondrial potential, higher = more signal.
Experiment [7] can be described thus: JC-1 mitochondrial signal, unstimulated adipocytes – cell-based, JC-1 fluorescence, 3T3-L1 adipocytes, 24 h, 100 nL compound, profiling panel (AID 1168). To be noted: JC-1 mitochondrial fluorescence, higher = more signal, called active from +8 up or from −8 down.
Experiment [8] can be described thus: JC-1 mitochondrial signal, unstimulated myeloma cells – cell-based, JC-1 fluorescence, RPMI8226, 24 h, 100 nL compound, profiling panel (AID 1169). Particulars: JC-1 mitochondrial potential fluorescence, higher = more signal.
A short description of experiment [9]: JC-1 mitochondrial signal, unstimulated MM1S myeloma – cell-based, JC-1 fluorescence, 24 h, 100 nL compound, profiling panel (AID 1170). To be noted: MM1S mitochondrial potential, higher = more signal.
A short description of experiment [10]: resazurin metabolic signal in A549 cells – cell-based, resazurin fluorescence, 24 h, PK04 Diversity Set, profiling panel (AID 1171). Particulars: A549 viability, higher = more signal, called active from +8 up or from −8 down. A general note: Resazurin is reduced to fluorescent resorufin, in cell work by metabolically active cells.

Molecules are shown by their SMILES. Calls of active or inactive are those of the source.
Note: test concentration not given here.

Take `CC(=O)C[C@H](O)[C@@H](NC(=O)OC(C)(C)C)C(C)C`: the z-score in experiment [1] was 0.143; in [2], 0.819; in experiment [3] it was 0.0838; in experiment [4], -0.476; in experiment [5], -0.531; in experiment [6], -0.538. Also, the z-score in [7] is -0.0163 (inactive); in experiment [8], -0.545; in experiment [9], -0.347; in experiment [10], -0.289 (inactive).
With `CC(C)CON=C1[C@H]2CCn3c(=O)n(-c4ccccc4)c(=O)n3[C@H]2[C@H](O)[C@@H]2O[C@H]12`, the z-score in experiment [1] is -0.464; in [2] it was 0.322; in [3], 0.332; in experiment [4], 0.456; in [5] it was -1.2; in experiment [6], -0.174. Moreover, the z-score in experiment [7] was -0.0969 (inactive); in [8] it was -0.385; in [9] it was -0.209; in experiment [10], -0.829 (inactive).
Turning to `COC(=O)[C@@]1(Cc2ccc(F)cc2)[C@@H]2C(=CC(=O)[C@H]2CC(=O)C(=O)N(C)C)CN1C(=O)c1ccccc1`, the z-score was -1.29 in experiment [1]; -1.34 in [2]; 0.201 in [3]; -1.24 in experiment [4]; -2.67 in experiment [5]; 2.62 in experiment [6]. For the same compound, the z-score is 0.441 (inactive) in experiment [7], -0.817 in experiment [8], -2.01 in experiment [9] and -1.73 (inactive) in experiment [10].
For `[N-]=[N+]=NCc1ccccc1[C@@H]1OC(c2ccc(OCCCO)cc2)=N[C@]1(Cc1ccccc1)C(=O)N1CCOCC1`, the z-score is 0.307 in experiment [1]; 0.146 in [2]; 1.45 in experiment [3]; -1.2 in experiment [4]; -0.275 in experiment [5]; 0.787 in [6]. Besides, the z-score in experiment [7] is 1.05 (inactive); in [8], -1.39; in experiment [9], -1.13; in experiment [10] it was -1.14 (inactive).
For `O[C@@H](Cc1ccccc1)[C@H]1C2C=CCCC(c3ccccc3)=C2CN1Cc1cccc(Cl)c1` (stereo not given in full), the z-score is 1.89 in [1]; 0.101 in [2]; 0.662 in experiment [3]; -3.27 in experiment [4]; -3.43 in experiment [5]; 0.514 in experiment [6]. The z-score in experiment [7] is -0.366 (inactive); in [8] it was -1.09; in [9] it was -0.823; in experiment [10], 0.75 (inactive).
As to `COc1ccccc1CN1C(=O)c2ccccc2[C@@H](C(=O)NCC(F)(F)F)[C@@H]1c1ccc(CO)cc1`, the z-score in experiment [1] is 1.4; in experiment [2], -0.467; in experiment [3] it was 1.67; in experiment [4] it was -0.127; in experiment [5] it was 1.04; in experiment [6], 1.62. In addition, the z-score in experiment [7] was 0.913 (inactive); in experiment [8], 0.28; in [9] it was -0.684; in experiment [10], 0.633 (inactive).
As for `CC(CCN1CCc2nc(-c3ccccc3)c(-c3ccccc3)cc2C1)=NOC(C)CN1CCCCc2nc(C)c(C)cc21` (stereo not given), the z-score in experiment [1] is 0.646; in experiment [2] it was 0.659; in experiment [3], 0.797; in [4], -1.82; in experiment [5] it was -0.19; in [6], 4.98. Further, the z-score in experiment [7] was -1.28 (inactive); in experiment [8], 0.303; in [9], 0.108; in experiment [10] it was 0.935 (inactive).
For `CO[C@@H]1COC(=O)CC=C[C@@H](C)COC(=O)[C@H](COCc2ccccc2)NC(=O)CC=C[C@H]1C`, the z-score in experiment [1] is 0.248; in experiment [2], 0.268; in experiment [3], 0.351; in experiment [4] it was -0.987; in [5], -0.382; in [6], 0.575. The z-score in [7] is -0.407 (inactive); in experiment [8], -0.873; in [9], 1.61; in [10], -0.653 (inactive).
As to `CC(C)NC(=O)[C@@]1(c2ccc([N+](=O)[O-])cc2)CC(=O)N(CC23CC4CC(CC(C4)C2)C3)[C@@H]1c1ccc(CO)cc1I`, the z-score in [1] is -1.58; in [2] it was 0.58; in [3], -4.89; in [4], -3.8; in experiment [5], -4.29; in [6] it was 0.421. The z-score in experiment [7] is 0.402 (inactive); in experiment [8], -0.929; in experiment [9], -2.08; in experiment [10], -3.65 (inactive).
Regarding `O=C1[C@H]2[C@H]3[C@H](O)[C@H](O)CC(=NOCc4ccccc4)[C@H]3CC[C@H]2C(=O)N1C[C@@H]1CCCO1`, the z-score in experiment [1] is 0.0598; in [2], -0.247; in experiment [3] it was -0.85; in experiment [4], -0.306; in experiment [5], 0.422; in experiment [6] it was -0.528. Further, the z-score is -1.13 (inactive) in experiment [7], -0.669 in experiment [8], -0.153 in experiment [9] and 0.469 (inactive) in [10].
For `COc1cccc([C@H]2Oc3ccc(OC)cc3C(=NOC(C)CN3CCCc4nc(C)c(C)cc43)[C@@H]2O)c1` (stereo not given in full), the z-score was -0.0217 in experiment [1]; -0.529 in experiment [2]; 0.778 in experiment [3]; 0.296 in experiment [4]; -0.627 in experiment [5]; 0.0313 in experiment [6]. Moreover, the z-score in [7] is -1.29 (inactive); in [8] it was 0.239; in [9], -0.947; in [10], -0.455 (inactive).
`C/C=C\[C@@H](NCc1ccccc1Br)[C@@H](O)Cc1ccccc1`: the z-score in [1] is -1.17; in experiment [2], 1.43; in [3], -1.44; in experiment [4] it was -1.53; in experiment [5], -3.29; in experiment [6], -1.34. Further, the z-score was 0.0182 (inactive) in experiment [7], -0.926 in [8], -0.0951 in [9] and -0.29 (inactive) in experiment [10].
Take `C=CC[C@@H]1C=C[C@H](ON=Cc2ccc(C(=O)N3[C@H](c4ccc(C)cc4)[C@@H](C)CC[C@H]3C(=O)OC)cc2)[C@@H](CO)O1`: the z-score is 0.319 in [1]; -0.361 in experiment [2]; -0.431 in experiment [3]; -0.581 in experiment [4]; -1.4 in experiment [5]; -1.67 in experiment [6]. Besides, the z-score in experiment [7] was -0.0052 (inactive); in [8], 0.634; in [9], -0.434; in [10], -0.299 (inactive).
With `CO[C@H]1COC(=O)[C@H](C)COC(=O)CC=C[C@@H](C)[C@H](OC)COC(=O)CC=C[C@@H]1C`, the z-score was 0.593 in [1]; -0.101 in experiment [2]; 0.968 in [3]; 0.191 in experiment [4]; -0.0736 in experiment [5]; 0.69 in [6]. In addition, the z-score in [7] was 0.0241 (inactive); in experiment [8], 0.405; in experiment [9] it was 0.601; in [10] it was 0.239 (inactive).

Source of the values: PubChem BioAssay.
